“And” between values parts separate entries of the source, which are not always exact repeats. Identical values can stand only once. Records with an inconclusive call do not appear. Unmarked numbers belong to inactive results. The source made the active and inactive calls. The call rests on the fitted dose curve; in most records, active means well fitted cell-killing curve with a large enough effect; inconclusive means small, poorly fitted or top-dose-only effect; inactive means no such curve, though single readings can be large or run the other way.
Assay: qHTS of pediatric cancer cell lines to identify multiple opportunities for drug repurposing: Primary screen for Rh30 cells (AID 1347107); further: nearly all actives have a fitted effect of over 75% in size; on activity change, negative = cytotoxic: on the % scale 0 is the no-effect control and ±100 the full control effect
Conditions: Rh30 rhabdomyosarcoma viability, CellTiter-Glo luminescence, 48 h; series mostly up to 46 µM; activity change, negative = cytotoxic: at the top concentration
Method in brief: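 Cells (500-1,000/well) in growth media were settled 5 h at 37 degrees C, then given compounds for 48 h. Viability was read as CellTiter-Glo luminescence. Primary runs used MIPE at 11 points (0.78 nM-46 µM) and NPC at 8 points (0.59 nM-46 µM); follow-ups used 11 points.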
Potency means the concentration at half of the fitted maximal effect.

SMILES	activity change, negative = cytotoxic [%]	Potency
CCOc1ccc(Nc2nc(-c3c(C)nc4ccccn34)cs2)cc1	29.3	
CC[C@]1(O)C[C@@H]2CN(CCc3c([nH]c4ccccc34)[C@@](C(=O)OC)(c3cc4c(cc3OC)N(C)[C@H]3[C@@](O)(C(=O)OC)[C@H](OC(C)=O)[C@]5(CC)C=CCN6CC[C@]43[C@@H]65)C2)C1		inactive
O=C(O)c1ccc(-c2cc3cccnc3c(-c3ccc4nonc4c3)n2)cc1	13.3	
CN(C)C1CCN(C(=O)c2ccc(NC(=O)Nc3nc(N4CCOCC4)nc(N4CCOCC4)n3)cc2)CC1	-22.1	
CC(=O)Nc1ccc([C@H](C)C(=O)Nc2ncc(C(C)C)s2)cc1	-21.1	
CC(C)n1nc(-c2ccc3oc(N)nc3c2)c2c(N)ncnc21		11.8 µM (active)
COc1cc2ncnc(Nc3ccc(F)c(Cl)c3)c2cc1OCCCN1CCOCC1	-0.282	
Cc1nnc(C(C)C)n1C1C[C@H]2CC[C@@H](C1)N2CC[C@H](NC(=O)C1CCC(F)(F)CC1)c1ccccc1 (some centres undefined)	25	
CO[C@H]1C[C@@H]2CC[C@@H](C)[C@@](O)(O2)C(=O)C(=O)N2CCCC[C@@H]2C(=O)O[C@H]([C@H](C)C[C@@H]2CC[C@H](OCCO)[C@H](OC)C2)CC(=O)[C@H](C)C=C(C)[C@@H](O)[C@@H](OC)C(=O)[C@H](C)C[C@H](C)C=CC=CC=C1C	-19.2	
CON=C(C(=O)N[C@@H]1C(=O)N2C(C(=O)OCOC(=O)C(C)(C)C)=C(C=Cc3scnc3C)CS[C@H]12)c1csc(N)n1	24.1	
NS(=O)(=O)c1cccc2c1C(=O)c1cccc(O)c1C2=O		2.35 µM (active)
O=C(O)CCc1nc(-c2ccccc2)c(-c2ccccc2)o1	-0.292	
CO[C@H]1C=CC=C(C)C(=O)NC2=CC(=O)C(NCCN(C)C)=C(C[C@@H](C)C[C@H](OC)[C@@H](O)[C@@H](C)C=C(C)[C@@H]1OC(N)=O)C2=O		5.9 µM (active)
CC1(C)CCC[C@@]2(C)[C@@H]1CC[C@@]1(C)OC(=O)C[C@H]21	12.1	
NC1=N[C@@]2(c3cc(NC(=O)c4ccc(F)cn4)ccc3F)COC[C@@H]2CS1	-1.58	
CC=C(C)C(=O)O[C@H]1C(C)=C[C@]23C(=O)[C@@H](C=C(CO)[C@@H](O)[C@]12O)[C@H]1[C@@H](C[C@H]3C)C1(C)C	6.04	
CN[C@@H](C)C(=O)N[C@H]1CN(C(=O)CC(C)C)CC[C@H]2CC[C@@H](C(=O)NC(c3ccccc3)c3ccccc3)N2C1=O	2.59	
CCCNC(=O)NS(=O)(=O)c1ccc(Cl)cc1	21.8	
CO[C@H]1C[C@@H]2CC[C@@H](C)[C@@](O)(O2)C(=O)C(=O)N2CCCC[C@@H]2C(=O)O[C@H]([C@H](C)C[C@@H]2CC[C@H](OP(C)(C)=O)[C@H](OC)C2)CC(=O)[C@H](C)C=C(C)[C@@H](O)[C@@H](OC)C(=O)[C@H](C)C[C@H](C)C=CC=CC=C1C	-6.77	

Assay: qHTS of pediatric cancer cell lines to identify multiple opportunities for drug repurposing: Primary screen for Rh41 cells (AID 1347108); further: nearly all actives have a fitted effect of over 70% in size;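 on activity change, negative = cytotoxic: luminescence drop marks cytotoxic hits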
Conditions: Rh41 rhabdomyosarcoma viability, CellTiter-Glo luminescence, 48 h; series mostly up to 46 µM; activity change, negative = cytotoxic: at the top concentration
Method in brief: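 500-1,000 cells/well; 5 h pre-incubation 37 °C/5% CO2; compound pinned; 48 h; CellTiter-Glo, 15 min RT; luminescence. MIPE 11-pt from 0.78 nM, NPC 8-pt from 0.59 nM final. Bortezomib 2.3 µM final as positive control.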

SMILES	Potency	activity change, negative = cytotoxic [%]
CNC1CCC(N(Cc2cccc(-c3ccncc3)c2)C(=O)c2sc3c(F)ccc(F)c3c2Cl)CC1 (centres undefined)	18.7 µM (active)	
CCOc1ccc(Nc2nc(-c3c(C)nc4ccccn34)cs2)cc1		-22.1
COc1cc2ncnc(-n3nc(-c4ccccn4)nc3N)c2cc1OC		-11.7
COc1ccc(C2CC(c3ccccc3)=NN2c2ccc(S(N)(=O)=O)cc2)cc1 (centres undefined)		-0.349
COc1ccc2c3c1OC1C[C@@H](O)C=C[C@@]31CCN(C)C2 (some centres undefined)		20
CN(C)C1CCN(C(=O)c2ccc(NC(=O)Nc3nc(N4CCOCC4)nc(N4CCOCC4)n3)cc2)CC1	0.0935 µM (active)	
CC(=O)Nc1ccc([C@H](C)C(=O)Nc2ncc(C(C)C)s2)cc1	7.43 µM (active)	
CC(C)n1nc(-c2ccc3oc(N)nc3c2)c2c(N)ncnc21	0.0235 µM (active)	
O=C(NCc1ccccc1)c1csc(Nc2ccncn2)n1	9.35 µM (active)	
O=C(Nc1cc(Cl)cc2c1[nH]c1cnccc12)c1cccnc1		-17.6
COc1cc2ncnc(Nc3ccc(F)c(Cl)c3)c2cc1OCCCN1CCOCC1	17.1 µM (active)	
CO[C@H]1C[C@@H]2CC[C@@H](C)[C@@](O)(O2)C(=O)C(=O)N2CCCC[C@@H]2C(=O)O[C@H]([C@H](C)C[C@@H]2CC[C@H](OC(=O)C(C)(CO)CO)[C@H](OC)C2)CC(=O)[C@H](C)C=C(C)[C@@H](O)[C@@H](OC)C(=O)[C@H](C)C[C@H](C)C=CC=CC=C1C	14.8 µM (active)	
COc1cc(Nc2ncc(F)c(Nc3ccc4c(n3)NC(=O)C(C)(C)O4)n2)cc(OC)c1OC	2.35 µM (active)	
Cc1nnc(C(C)C)n1C1C[C@H]2CC[C@@H](C1)N2CC[C@H](NC(=O)C1CCC(F)(F)CC1)c1ccccc1 (some centres undefined)		20.2
O=C1NC(=O)C(=Cc2cccc(C(F)(F)F)c2)S1	23.5 µM (active)	
CO[C@H]1C[C@@H]2CC[C@@H](C)[C@@](O)(O2)C(=O)C(=O)N2CCCC[C@@H]2C(=O)O[C@H]([C@H](C)C[C@@H]2CC[C@H](OCCO)[C@H](OC)C2)CC(=O)[C@H](C)C=C(C)[C@@H](O)[C@@H](OC)C(=O)[C@H](C)C[C@H](C)C=CC=CC=C1C	1.18 µM (active)	
CON=C(C(=O)N[C@@H]1C(=O)N2C(C(=O)OCOC(=O)C(C)(C)C)=C(C=Cc3scnc3C)CS[C@H]12)c1csc(N)n1		21.3
NS(=O)(=O)c1cccc2c1C(=O)c1cccc(O)c1C2=O	0.935 µM (active)	
O=C(CCCCCCC(=O)Nc1ccccc1)NO	3.35 µM (active) and 5.9 µM (active)	
O=C(O)CCc1nc(-c2ccccc2)c(-c2ccccc2)o1		-0.419
CO[C@H]1C=CC=C(C)C(=O)NC2=CC(=O)C(NCCN(C)C)=C(C[C@@H](C)C[C@H](OC)[C@@H](O)[C@@H](C)C=C(C)[C@@H]1OC(N)=O)C2=O	0.59 µM (active)	
O=c1c(-c2ccc(O)cc2)coc2cc(OC3O[C@H](CO)[C@H](O)[C@H](O)[C@H]3O)cc(O)c12 (some centres undefined)	8.33 µM (active)	
CC1(C)CCC[C@@]2(C)[C@@H]1CC[C@@]1(C)OC(=O)C[C@H]21		10.7
CC(=O)N(C)C1(c2ccccc2)CCN(CCC[C@]2(c3ccc(Cl)c(Cl)c3)CCCN(C(=O)c3ccccc3)C2)CC1	18.7 µM (active)	
NC1=N[C@@]2(c3cc(NC(=O)c4ccc(F)cn4)ccc3F)COC[C@@H]2CS1	18.7 µM (active)	
CN(C)CCC=C1c2ccccc2COc2ccc(CC(=O)O)cc21		2.73
Cc1c[nH]c(C=C2C(=O)Nc3ccccc32)c1CCC(=O)O		-10.5
CCCNC(=O)NS(=O)(=O)c1ccc(Cl)cc1		28.4
OC[C@H]1O[C@@H](n2cnc3c2NC=NC[C@@H]3O)C[C@H]1O		8.15
Nc1nc(F)nc2c1ncn2[C@@H]1O[C@H](COP(=O)(O)O)[C@@H](O)[C@H]1O		-13.9
